According to PubChem BioAssay (Tox21):
Records with an inconclusive call do not appear. Unmarked numbers belong to inactive results. The source made the active and inactive calls. Calls follow the shape of the dose curve; as a rule, active = well fitted activation curve with a large enough effect in the repeat runs; inconclusive = weak or mixed curves; inactive = no such curve, though single readings can be large or run the other way.

molecular target: Nuclear receptor subfamily 1 group I member 2 (Homo sapiens) (UniProt O75469); test: Human pregnane X receptor (PXR) small molecule agonists, qHTS assay (AID 1346982); details: PXR-Luc HepG2, CYP3A4 luciferase reporter, 24 h; series mostly up to 92.4 µM; activation: at the top concentration; also: nearly all actives have a fitted effect of over 35% in size
From the text: National Center for Advancing Translational Sciences [NCATS]
NIH Chemical Genomics Center [NCGC]
U.S. Environmental Protection Agency [EPA]
National Institutes of Environmental Health Sciences [NIEHS]
National Toxicology Program [NTP]
The human pregnane X receptor (hPXR) regulates the expression of several drug metabolizing enzymes and induction of these proteins is a major mechanism for developing drug resistance in cancer. One such key enzyme catalyzing the drug metabolism is cytochrome P450 3A4 (CYP3A4). Changes in CYP3A4 expression affect drug metabolism, thereby reducing the therapeutic efficacy and altering toxicological response to a drug and which finally causes adverse drug interaction. To screen Tox21 libraries for compounds that activate hPXR-mediated CYP3A4 gene expression, PXR-Luc HepG2 cells were used.
PXR-Luc HepG2 cells were dispensed at 2,000 per well in 5uL of assay medium containing 5% charcoal-stripped FBS into white solid bottom 1536-well plates (Corning Life Sciences, Corning, NY) using a Multidrop Combi (Thermo Scientific, Waltham, MA) dispenser. The assay plates were incubated at 37 C and 5% CO2 for 5hr, and then 23nL of compounds dissolved in DMSO and positive control were transferred using a Pintool station (Wako, San Diego, CA). The assay plates were incubated at 37C and 5% CO2 for 24hr. For luciferase read, 4uL of ONE-Glo reagent (Promega Corporation, Madison, WI) was added to each well of the assay plates using Flying Reagent Dispenser (FRD, Aurora Discovery, San Diego, CA) and incubated the assay plates at room temperature for 30min. The luminescence signal was quantified using a ViewLux plate reader (Perkin Elmer, Shelton, CT).
% is scaled to controls: 0 for no effect and ±100 for the full control effect; potency is read from the fitted curve at half-maximal effect.

Sequence of Nuclear receptor subfamily 1 group I member 2 (Homo sapiens) (O75469 whole entry, looked up): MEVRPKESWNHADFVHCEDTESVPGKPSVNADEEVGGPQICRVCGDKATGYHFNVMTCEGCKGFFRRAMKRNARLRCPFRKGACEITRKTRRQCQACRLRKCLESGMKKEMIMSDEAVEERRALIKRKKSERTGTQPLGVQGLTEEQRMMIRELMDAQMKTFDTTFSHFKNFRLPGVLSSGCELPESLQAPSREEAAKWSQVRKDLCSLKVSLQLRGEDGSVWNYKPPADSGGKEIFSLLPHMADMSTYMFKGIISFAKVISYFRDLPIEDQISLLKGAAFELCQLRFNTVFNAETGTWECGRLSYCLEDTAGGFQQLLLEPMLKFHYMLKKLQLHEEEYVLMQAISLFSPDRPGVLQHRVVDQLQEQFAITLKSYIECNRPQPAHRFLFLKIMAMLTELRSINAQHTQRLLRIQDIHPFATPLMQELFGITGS

| SMILES | activation | Potency |
| --- | --- | --- |
| Oc1cc(O)c2c(c1)O[C@H](c1ccc(O)c(O)c1)[C@H](O)C2 | 1.77% [at 42.5 µM] |  |
| NCCN1CCNC1=O | 9.19% |  |
| CC(=O)OC(C)(C)C | 6.93% |  |
| CCO[Si](CCCN=C=O)(OCC)OCC | 12.2% |  |
| CC(C=O)Cc1ccc(C(C)C)cc1 (stereo not given) | -0.724% |  |
| NC(N)=NS(=O)(=O)c1ccc(N)cc1 | -7.06% [at 42.5 µM] |  |
| O=C(O)c1cccc(C(=O)O)n1 | -9.72% |  |
| C[C@H]1O[C@@H](n2cc(F)c(=O)[nH]c2=O)[C@H](O)[C@@H]1O | -2.59% [at 42.5 µM] |  |
| Cc1cc(C)c(NC(=O)CN(CC(=O)O)CC(=O)O)c(C)c1Br | -11.5% [at 42.5 µM] |  |
| CN(C)CCOC(c1ccc(Cl)cc1)c1ccccn1 (stereo not given) | 12.8% [at 42.5 µM] |  |
| CCCCCCCCC=O | 10.6% |  |
| N#CC1(O)CCCCC1 |  | 17.4 µM (active) |
| CC(C)CCCC(C)NCCC(C)C (stereo not given) | -7.12% [at 42.5 µM] |  |
| CCC(=O)c1cccc(Cl)c1 | 1.66% |  |
| NS(=O)(=O)c1cc2c(cc1C(F)(F)F)NC(Cc1ccccc1)NS2(=O)=O (stereo not given) | 0.892% [at 42.5 µM] |  |
| CC(C)CCCCCCN | 12.7% |  |
| CC(C)(O)Cc1ccccc1 | 0.724% |  |
| NC(CS)C(=O)O (stereo not given) | -5.68% [at 42.5 µM] |  |
| OC1OC[C@@H](O)[C@H](O)[C@H]1O (stereo not given in full) | 7.15% |  |
| CO[Si](CCCNCCC[Si](OC)(OC)OC)(OC)OC | 4.95% |  |

| SMILES | activation | Potency |
| --- | --- | --- |
| CN(C)C(=O)C(CCN1CCC(O)(c2ccc(Cl)cc2)CC1)(c1ccccc1)c1ccccc1 | -1.29% [at 42.5 µM] |  |
| CCCC(C)C(=O)O (stereo not given) | 16.1% |  |
| CCC(C(=O)NC(N)=O)c1ccccc1 (stereo not given) | 3.69% |  |
| c1ccc2cnncc2c1 | 4.09% |  |
| O=C(O)C1CCC1 | -0.89% [at 42.5 µM] |  |
| Nc1nc(F)nc2c1ncn2[C@@H]1O[C@H](CO)[C@@H](O)[C@@H]1O | 6.31% [at 42.5 µM] |  |
| CC(C)c1ccc2oc3nc(N)c(C(=O)O)cc3c(=O)c2c1 |  | 0.335 µM (active) |
| CCCCCCCCCCCCCCC | -9.64% |  |
| C=C[Si](OC)(OC)OC | 1.79% |  |
| CCCCCOC(=O)Nc1nc(=O)n([C@@H]2O[C@H](C)[C@@H](O)[C@H]2O)cc1F | -11.1% [at 42.5 µM] |  |
| N[C@@H](CS)C(=O)O | -2.26% |  |
| CCCCCCOC(=O)c1ccccc1O | 9.35% |  |
| CCCCCCCCN(C)CCCCCCCC | 5.37% |  |
| Nc1nc2c(ncn2CCC(CO)CO)c(=O)[nH]1 | 5.82% [at 42.5 µM] |  |
| CC(C)(O)C(=O)c1ccc(OCCO)cc1 | -3.58% |  |
| Cn1cnc2c(=O)[nH]c(N)nc21 | -4.42% |  |
| CC1=CC(C)C(C=O)C(C)C1 (stereo not given) | 19.5% |  |
| c1cc(CN2CCCCC2)cc(OCCCNc2nc3ccccc3s2)c1 |  | 5.31 µM (active) |
| COC(=O)CCCC(=O)O | 5.98% |  |
| NC(=O)c1ncn([C@@H]2O[C@H](CO)[C@@H](O)[C@H]2O)c1N | -10.6% [at 42.5 µM] |  |
